High-throughput results as filed in PubChem BioAssay.
ALOX12 inh = ALOX12 (human) lipoxygenase inhibition | purified 12hLO, xylenol orange hydroperoxide absorbance | hit rate 1.1% among 580,000 | Potency, µM (highest dose often 108 µM), most hits filed as inhibitors | AID 1671190
Target sequence (P18054 whole entry, looked up): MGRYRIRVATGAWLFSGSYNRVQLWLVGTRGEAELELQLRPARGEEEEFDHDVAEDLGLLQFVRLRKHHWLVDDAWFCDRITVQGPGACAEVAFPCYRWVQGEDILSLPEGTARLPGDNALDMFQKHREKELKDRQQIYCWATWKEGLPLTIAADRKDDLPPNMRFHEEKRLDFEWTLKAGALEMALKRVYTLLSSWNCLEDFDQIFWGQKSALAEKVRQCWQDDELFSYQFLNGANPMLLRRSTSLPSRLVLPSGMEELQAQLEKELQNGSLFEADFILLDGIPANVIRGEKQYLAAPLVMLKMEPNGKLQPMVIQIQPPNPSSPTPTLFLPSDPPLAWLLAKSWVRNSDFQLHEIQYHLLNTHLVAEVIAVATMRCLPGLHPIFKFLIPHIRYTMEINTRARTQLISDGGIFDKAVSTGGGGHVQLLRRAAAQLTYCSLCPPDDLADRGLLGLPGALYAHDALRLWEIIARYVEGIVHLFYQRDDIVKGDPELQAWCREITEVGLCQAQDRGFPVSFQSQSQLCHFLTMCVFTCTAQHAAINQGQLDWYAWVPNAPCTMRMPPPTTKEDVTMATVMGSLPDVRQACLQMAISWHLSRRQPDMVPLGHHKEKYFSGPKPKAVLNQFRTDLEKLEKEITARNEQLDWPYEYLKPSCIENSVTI
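Purified human 12hLO (150 nM final) in 25 mM Hepes, 0.01% Triton X-100, pH 7.0 was preincubated 15 min at room temperature with compound. Then 40 uM arachidonic acid was added, 30 min. Hydroperoxide was read by Fe-XO absorbance ratio 573/405 nm.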
VP16 counter = counter-screen for ROR gamma inhibitors: Gal4-VP16 reporter. hit rate 3.5% among 310,000. AID 2546. Potency, µM (top dose mostly 53.6 µM), hits mostly inhibitors. Drosophila S2 Gal4-VP16 UAS-luciferase, luminescence, 20 h;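 note: Gal4-VP16 expression switched on by copper sulfate through the metallothionein promoter; nearly all actives have a fitted effect of over 50% in size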
DT40 TDP1 CPT = growth inhibition of DT40 Tdp1-/-;hTDP1 cells with camptothecin (screen for TDP1 inhibitors); chicken DT40 Tdp1-/-;hTDP1 cells + 20 nM CPT, ATP luminescence, 48 h; Potency, µM (top dose mostly 46.2 µM), usual class: inhibitors; hit rate 12% among 420,000; AID 686979; note: nearly all actives have a fitted effect of over 55% in size
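Chicken DT40 Tdp1-/- cells complemented with human TDP1, 400 cells/well, exposed to compounds plus 20 nM camptothecin for at least 48 h at 37 C; viability read as ATP content by CellTiter-Glo luminescence.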
ELG1 DNA repair = ELG1-dependent DNA repair inhibition; HEK293T ELG1-luciferase reporter, luminescence, 16 h; DNA damage induced by 5-fluorouridine; Potency, µM (top dose mostly 46.1 µM), actives largely listed as inhibitors; hit rate 2.3% among 330,000; AID 504467; note: nearly all actives have a fitted effect of over 55% in size
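DMSO vehicle served as the neutral condition. Each well held 2,000 cells given 5-fluorouridine plus compound; after 16 hr at 37 °C/5% CO2, ONE-Glo was added and luciferase measured 30 min later.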
RORg inh = blocks mouse ROR gamma transcriptional activity. P51450. Drosophila S2 Gal4-RORgamma UAS-luciferase reporter, 20 h. Potency, µM (highest dose often 53.6 µM), most hits filed as inhibitors. hit rate 5.4% among 310,000. AID 2551; note: nearly all actives have a fitted effect of over 60% in size
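Stable Schneider cell line, Gal4 DNA-binding domain fused to ROR gamma, UAS-luciferase. Cmpd 1 hr RT → CuSO4 700 uM final → 20 hr RT → luciferase reagent 10 min → luminescence.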
DT40 TDP1 no CPT = qHTS for Inhibitors of human tyrosyl-DNA phosphodiesterase 1 (TDP1): qHTS in cells in absence of CPT | hit rate 15% among 420,000 | AID 686978, 2013 | Potency, µM (series often up to 46.2 µM), hits mostly inhibitors | DT40 Tdp1-/- hTDP1 cells, no CPT, ATP luminescence, 48 h; note: nearly all actives have a fitted effect of over 55% in size
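Growth of hTDP1-complemented DT40 Tdp1-knockout cells is measured by ATP luminescence after at least 48 hr compound exposure at 37 °C, with DMSO substituting for the 20 nM CPT used in the parallel screen.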
Numbers stand for hits; n = inactive; u = inconclusive; x = no result shown; [ ] = remark or other dose. This is a sample that favours compounds with a hit; in the whole collection about 15% have one here. Calls come from the whole dose curve; as a rule, active = well fitted curve in the direction sought with a large enough effect; inconclusive = small, poorly fitted or top-dose-only effect, or another doubt; inactive = no such curve, though single readings can be large; an effect the other way counts as inactive or inconclusive.

SMILES	ALOX12 inh	VP16 counter	DT40 TDP1 CPT	ELG1 DNA repair	RORg inh	DT40 TDP1 no CPT
COc1ccc(-c2nccn2CC(CO)Cc2ccsc2)cc1O (stereo not drawn)	n	x	x	x	x	x
COc1ccc(OC)c(-c2nc(C(=O)NCCCN3CCOCC3)cc3c2[nH]c2ccccc23)c1	n	n	16µM	n	n	23µM
CCN(c1ccccc1)S(=O)(=O)c1cc2c3c(c1)C(C)C(=O)N3CCC2 (stereo not drawn)	u	n	18.4µM	n	n	16.4µM
Cn1c(=O)n(Cc2ccccc2)c(=O)c2c1nc(NCC1CCCO1)n2Cc1ccccc1 (stereo not drawn)	n	n	u	21µM	n	u
COc1ccc(C(=O)N2CCC3(CC2)NC(=O)N(c2ccccc2Cl)N3)cc1F	1.3µM	x	x	x	x	x
COC(=O)C(Cc1ccc(OC(=O)c2ccccc2Cl)cc1)N1Cc2ccccc2C1=O (stereo not drawn)	n	n	u	u	n	u
CC(C)CCOC(=O)/C(=C/c1ccco1)NC(=O)/C=C/c1ccccc1	39.8µM	n	n	u	n	n
Cc1cc2c(nc1C)oc1c(=O)n(CC(=O)N3CCCCC3)cnc12	n	x	x	x	x	x
Cc1c(C(=O)N(C)c2ccccc2)oc2c1C(O)CC(C)(C)C2 (stereo not drawn)	n	n	u	n	n	u
Cc1cc(C)n(-c2ccc(C(=O)Nc3cccnc3Cl)cc2)n1	n	n	u	n	u	u
CCOC(=O)N1CCN(S(=O)(=O)c2ccc(C(=O)N(CCCN(C)C)c3nc4ccc(OC)cc4s3)cc2)CC1	n	n	u	n	n	u
O=C(C[C@@H]1C/C=C/CC[C@@H](Cc2ccc(F)cc2)C(=O)OCCNC1=O)N[C@H](CO)Cc1ccccc1	u	x	u	n	x	u
Clc1ccccc1-n1ncc2c(NC3CCCC3)ncnc21	n	x	x	x	x	x
COc1ccc(C)cc1CN(C)C(=O)C1CCN(C(=O)c2cccc3ccccc23)CC1	n	x	x	x	x	x
COC(=O)c1ccc2c(c1)c(C#Cc1ccccc1)c(-c1ccccc1)n2C	n	n	21µM	u	n	16µM
CCN1c2cc(C(=O)Nc3ccc(OC(F)(F)F)cc3)ccc2C(=O)N2CCCCCC21 (stereo not drawn)	n	x	x	x	x	x
COc1ccc(-c2nc(CSC(C)C(=O)NC(C)(C)C)co2)cc1 (stereo not drawn)	n	x	x	x	x	x
O=C(O)c1cc(NC(=S)NC(=O)C(c2ccccc2)c2ccccc2)ccc1Cl	n	n	n	n	n	n
Cc1cccc(C(=O)NCCc2nc3ccccc3n2Cc2ccc(Cl)cc2)c1	n	x	21µM	x	x	u
Cc1cc(C(=O)NNc2ccc(C)c(C)c2)no1	n	n	n	8.2µM	n	n
Nc1cccnc1S(=O)(=O)c1ccccc1	n	n	n	n	n	n
CC1=CC(=O)C=C(C)C1=NOc1ccccc1[N+](=O)[O-]	n	u	1.3µM	u	10µM	2.06µM
COc1cc(C2Nc3cccc4cccc(c34)N2)cc(OC)c1O	n	n	18µM	u	u	u
O=C(COc1ccc2c(c1)CCC2)NCc1ccccc1CN1CCCCC1	n	x	x	x	x	x
CCN(CC)C(=O)c1nn(-c2ccccc2)c2c1C1CCC2(C)C1(C)C (stereo not drawn)	n	n	23µM	n	n	16µM
SMILES	ALOX12 inh	VP16 counter	DT40 TDP1 CPT	ELG1 DNA repair	RORg inh	DT40 TDP1 no CPT
C[C@@H]1CN([C@@H](C)CO)S(=O)(=O)c2ccc(Br)cc2O[C@H]1CN(C)C(=O)C1CCC1	n	x	u	x	x	16µM
CC(C)(C)C(=O)Cn1c(=N)n(Cc2ccccc2Cl)c2ccccc21	u	u	25.9µM	n	4.47µM	25.9µM
COc1ccc(CCNc2cc(-c3ccccc3)nc3ncnn23)cc1	n	n	23.1µM	u	u	u
COc1cccc(CNc2nc(Cl)nc3nc[nH]c23)c1	x	x	15.8µM	x	x	7.94µM
CN1CCCC1c1nc(C2CN(C(=O)c3cnccn3)C2)no1 (stereo not drawn)	n	x	x	x	x	x
COc1cc(C(=O)NC(=S)Nc2nc(-c3ccc(F)cc3)cs2)cc(OC)c1OC	n	n	n	n	n	n
COCCn1c(CN2C(=O)N(C)C(=O)C2(C)C)nnc1C1CC(N)C1 (stereo not drawn)	n	x	x	x	x	x
CCN(CC)c1ccc(NC(=O)CSc2n[nH]c(-c3ccco3)n2)cc1	u	x	u	n	x	23µM
Cc1cc(Br)c(NC(=O)c2c(-c3c(Cl)cccc3Cl)noc2C)c(Br)c1	n	n	21µM	n	n	u
O=C(NNC(=O)C(c1ccccc1)c1ccccc1)c1ccccc1O	n	x	18µM	x	x	u
O=C(O)C1CCc2nnc(C3CCN(C(=O)c4cccc(Cl)c4)C3)n21 (stereo not drawn)	n[6.33 µM]	x	x	x	x	x
O=C(N[C@@H](Cc1ccccc1)C(=O)NCc1cccs1)c1cccs1	n	x	x	x	x	x
COc1ccc(C(C)NC(=O)C2(c3ccc(NS(C)(=O)=O)cc3)CCCCC2)cc1 (stereo not drawn)	n	x	x	x	x	x
COc1cc(CN(C(=O)c2ccc3c(c2)NC(=O)CO3)C2CC2)ccc1OC(F)F	n	x	x	x	x	x
CC1CCN(Cc2c(O)ccc3c(=O)c(Oc4ccccc4Cl)c(C(F)(F)F)oc23)CC1	n	x	u	x	x	21µM
CCOc1ccc2c(n1)CCN(C(=O)CCC1CCCC1)C2	n	x	x	x	x	x
Cc1ccc(S(=O)(=O)N2[C@@H](c3ccc(C(C)(C)C)cc3)C(C(=O)O)=CC[C@H]2c2ccc(Cl)cc2)cc1	n	x	23µM	n	x	u
COC(=O)N1CCC2(CC1)CCN(C(c1ccccc1)c1ccccc1)CC2	n	n	n	x	n	u
CC(C)(C)c1ccc(/C=C/C(=O)Nc2ccncc2)cc1	n	u	10µM	u	u	7.3µM
CCc1ccccc1N(C)C(=O)c1cc2c(s1)-c1c(C)cccc1OC2	n	x	23µM	x	x	23µM
CCOC(=O)C1Cc2ccccc2CN1 (stereo not drawn)	u	n	n	n	n	n
COc1ccc(C)cc1NC(=O)[C@H]1CCC[C@H]1NC(=O)c1cnc(C)cn1	n	x	x	x	x	x
c1ccc2c(CSCCc3ccncc3)cccc2c1	n	u	23.1µM	n	u	20.6µM
Cc1ccc(-c2csc(/C=C/c3cccc(C(F)(F)F)c3)n2)cc1	n	x	x	x	x	x
COc1cc(OC)cc(-n2nc(C(=O)N3CC(C)CC(C)C3)c3ccccc3c2=O)c1 (stereo not drawn)	n	n	n	21µM	u	u
CCOC(=O)c1cc(NC/C=C/c2ccccc2)ccc1N1CCOCC1	n	x	x	x	x	x
O=C(c1cnccn1)N1CCc2onc(C(c3ccccc3)c3ccccc3)c2C1	n	x	x	x	x	x
COC(=O)c1ccc(C)c(NC(=O)c2c(-c3ccccc3)noc2C)c1	n	n	n	n	n	n
